# Measurements published in PubChem BioAssay (NCI).
# About 79,000 compounds went through this panel and 15% of them were active in at least one assay; those are over-represented in the sample as a whole. Unmarked numbers belong to inactive results. Activity calls are given as the source filed them. Cut-off read from the data, not from the text of the source: active = growth inhibition above about 70%; inactive = the rest.
# Legend:
# [1] = NCI Yeast Anticancer Drug Screen. Data for the rad52 strain (AID 147);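 note: 0% = growth of vehicle-treated control cultures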; conditions: S. cerevisiae rad52 mutant growth inhibition, active compounds read high
# In short: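 Genetically altered yeast (DNA damage repair defect) treated with compound; inhibition calculated relative to vehicle.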
# [2] = NCI Yeast Anticancer Drug Screen. Data for the wt1 strain (AID 149);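 note: 0% = growth of vehicle-treated wt1 cultures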; conditions: S. cerevisiae wt1 strain (SPY 50644) growth inhibition, active compounds read high
# In short: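 Compounds are added to wt1 yeast cultures. Growth is then measured. Inhibition is expressed relative to vehicle-treated controls.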
# [3] = NCI Yeast Anticancer Drug Screen. Data for the rad50EPP+ strain (AID 151);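 note: 0% = growth of vehicle-treated control cultures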; conditions: S. cerevisiae rad50 mutant strain, active compounds read high
# In short: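 Strain rad50EPP+; compound exposure; % growth inhibition vs vehicle.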
# [4] = NCI Yeast Anticancer Drug Screen. Data for the mgt1 strain (AID 153); conditions: S. cerevisiae mgt1 mutant growth inhibition, active compounds read high
# In short: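 Read-out: yeast growth inhibition vs vehicle control. Strain mgt1, drawn from a panel altered in DNA damage repair or cell cycle control.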
# [5] = NCI Yeast Anticancer Drug Screen. Data for the rad50 strain (AID 155);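 note: 0% = growth of vehicle-only cultures of the same strain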; conditions: S. cerevisiae rad50 strain growth inhibition, active compounds read high
# In short: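 Inhibition values express reduced yeast growth in compound-treated cultures relative to vehicle-treated controls.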
# [6] = NCI Yeast Anticancer Drug Screen. Data for the mec2-1 strain (AID 157); conditions: S. cerevisiae mec2-1 strain, active compounds read high
# In short: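 Cells of the genetically defined mec2-1 yeast strain are incubated with test compound. Inhibition of growth is calculated against vehicle-treated controls.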
# [7] = NCI Yeast Anticancer Drug Screen. Data for the rad14 strain (AID 159);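 note: 0% = growth of vehicle-treated control cultures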; conditions: S. cerevisiae rad14 strain growth inhibition, active compounds read high
# In short: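 A mutant yeast strain defective in DNA damage repair is treated with compound; inhibition of its growth is scored against untreated, vehicle-exposed cultures.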
# [8] = NCI Yeast Anticancer Drug Screen. Data for the sgs1 mgt1 strain (AID 161);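 note: 0% = growth of cultures given vehicle only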; conditions: S. cerevisiae sgs1 mgt1 strain, active compounds read high
# In short: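 Test agents were incubated with a DNA-repair-mutant yeast strain. Growth was then read and compared against vehicle-treated controls.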
# [9] = NCI Yeast Anticancer Drug Screen. Data for the CLN2oe strain (AID 163);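 note: 0% = growth of vehicle-only control cultures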; conditions: S. cerevisiae CLN2oe strain, active compounds read high
# In short: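 Strain altered in cell-cycle control, incubated with compound; growth compared to solvent-treated controls.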
# [10] = NCI Yeast Anticancer Drug Screen. Data for the cln2 rad14 strain (AID 165);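 note: 0% = growth equal to vehicle treated cultures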; conditions: S. cerevisiae cln2 rad14 strain, active compounds read high
# In short: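 The screen exposed genetically defined yeast (cln2 rad14) to test compounds and scored growth inhibition relative to vehicle-treated controls.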
# [11] = NCI Yeast Anticancer Drug Screen. Data for the bub3 strain (AID 167); conditions: S. cerevisiae bub3 mutant strain, active compounds read high
# In short: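 Steps: expose the mutant yeast strain to compound; grow alongside vehicle-treated cultures; measure growth; express inhibition against the vehicle cultures.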
# [12] = NCI Yeast Anticancer Drug Screen. Data for the wt2 strain (AID 169);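 note: 0% = growth of vehicle-treated yeast cultures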; conditions: S. cerevisiae wt2 strain growth inhibition, active compounds read high
# In short: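 Steps: yeast strain treated with compound; growth recorded; inhibition calculated relative to cultures given vehicle alone.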
# [13] = NCI Yeast Anticancer Drug Screen. Data for the mlh1 strain (AID 171);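 note: 0% = growth of vehicle-treated control cultures of the same strain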; conditions: S. cerevisiae mlh1 strain growth inhibition, active compounds read high
# In short: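 Yeast screen: mutant strain plus compound, growth scored against vehicle control wells.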
# [14] = NCI Yeast Anticancer Drug Screen. Data for the sgs1 strain (AID 173);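 note: 0% = growth of vehicle-only control cultures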; conditions: S. cerevisiae sgs1 mutant, active compounds read high
# In short: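 Inhibition of yeast growth served as the measure. The mutant strain was treated with each compound, and growth was normalised to cultures receiving vehicle alone.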
# [15] = NCI Yeast Anticancer Drug Screen. Data for the mlh1 rad18 strain (AID 175); conditions: S. cerevisiae mlh1 rad18 strain growth inhibition, active compounds read high
# In short: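 Compound-treated yeast growth, normalised to vehicle controls. Strain bears defined DNA repair mutations.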
# [16] = NCI Yeast Anticancer Drug Screen. Data for the rad18 strain (AID 177); conditions: S. cerevisiae rad18 mutant growth inhibition, active compounds read high
# In short: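 Inhibition values reflect reduced yeast growth compared with vehicle-treated controls, using a strain engineered with a DNA damage repair defect.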
# [17] = at 5.0 µM (retest, dose inferred, filed as 0.5)
# [18] = at 50.0 µM (retest, dose inferred, filed as 5.0)
compound,measurement,setting,value
CCCCOCn1c(=O)[nH]c(=O)c2cc(Br)ccc21,growth inhibition,[1]; at 1.2 µM,-35%
same,growth inhibition,[1]; at 3.7 µM,-45%
same,growth inhibition,[1]; at 11.0 µM,-30%
same,growth inhibition,[1]; at 33.0 µM,-6%
same,growth inhibition,[1]; at 100.0 µM,-10%
same,growth inhibition,[2]; at 1.2 µM,-37%
same,growth inhibition,[2]; at 3.7 µM,-18%
same,growth inhibition,[2]; at 11.0 µM,-58%
same,growth inhibition,[2]; at 33.0 µM,-44%
same,growth inhibition,[2]; at 100.0 µM,-39%
same,growth inhibition,[3]; at 1.2 µM,-59%
same,growth inhibition,[3]; at 3.7 µM,-71%
same,growth inhibition,[3]; at 11.0 µM,-50%
same,growth inhibition,[3]; at 33.0 µM,-61%
same,growth inhibition,[3]; at 100.0 µM,-92%
same,growth inhibition,[4]; at 1.2 µM,-52%
same,growth inhibition,[4]; at 3.7 µM,-36%
same,growth inhibition,[4]; at 11.0 µM,-47%
same,growth inhibition,[4]; at 33.0 µM,-32%
same,growth inhibition,[4]; at 100.0 µM,-32%
same,growth inhibition,[5]; at 1.2 µM,-35%
same,growth inhibition,[5]; at 3.7 µM,-26%
same,growth inhibition,[5]; [17],21%
same,growth inhibition,[5]; at 11.0 µM,-10%
same,growth inhibition,[5]; at 33.0 µM,-24%
same,growth inhibition,[5]; [18],22%
same,growth inhibition,[5]; at 50.0 µM,18.7%
same,growth inhibition,[5]; at 100.0 µM,-15%
same,growth inhibition,[6]; at 1.2 µM,-1%
same,growth inhibition,[6]; at 3.7 µM,6%
same,growth inhibition,[6]; [17],14%
same,growth inhibition,[6]; at 11.0 µM,2%
same,growth inhibition,[6]; at 33.0 µM,11%
same,growth inhibition,[6]; [18],11%
same,growth inhibition,[6]; at 50.0 µM,4.05%
same,growth inhibition,[6]; at 100.0 µM,-5%
same,growth inhibition,[7]; at 1.2 µM,-22%
same,growth inhibition,[7]; at 3.7 µM,-50%
same,growth inhibition,[7]; at 11.0 µM,-39%
same,growth inhibition,[7]; at 33.0 µM,-35%
same,growth inhibition,[7]; at 100.0 µM,-42%
same,growth inhibition,[8]; [17],59%
same,growth inhibition,[8]; [18],91% (active)
same,growth inhibition,[8]; at 50.0 µM,90.2% (active)
same,growth inhibition,[9]; at 1.2 µM,-20%
same,growth inhibition,[9]; at 3.7 µM,-11%
same,growth inhibition,[9]; at 11.0 µM,-38%
same,growth inhibition,[9]; at 33.0 µM,-21%
same,growth inhibition,[9]; at 100.0 µM,-29%
same,growth inhibition,[10]; [17],32%
same,growth inhibition,[10]; [18],86% (active)
same,growth inhibition,[10]; at 50.0 µM,17.8%
same,growth inhibition,[11]; at 1.2 µM,-46%
same,growth inhibition,[11]; at 3.7 µM,-36%
same,growth inhibition,[11]; [17],23%
same,growth inhibition,[11]; at 11.0 µM,-35%
same,growth inhibition,[11]; at 33.0 µM,-39%
same,growth inhibition,[11]; [18],92% (active)
same,growth inhibition,[11]; at 50.0 µM,82.2% (active)
same,growth inhibition,[11]; at 100.0 µM,-33%
same,growth inhibition,[12]; at 1.2 µM,-21%
same,growth inhibition,[12]; at 3.7 µM,-20%
same,growth inhibition,[12]; at 11.0 µM,-21%
same,growth inhibition,[12]; at 33.0 µM,-19%
same,growth inhibition,[12]; at 100.0 µM,0%
same,growth inhibition,[13]; at 1.2 µM,-48%
same,growth inhibition,[13]; at 3.7 µM,-48%
same,growth inhibition,[13]; at 11.0 µM,-41%
same,growth inhibition,[13]; at 33.0 µM,-41%
same,growth inhibition,[13]; at 100.0 µM,-62%
same,growth inhibition,[14]; at 1.2 µM,-18%
same,growth inhibition,[14]; at 3.7 µM,-7%
same,growth inhibition,[14]; at 11.0 µM,-16%
same,growth inhibition,[14]; at 33.0 µM,-18%
same,growth inhibition,[14]; at 100.0 µM,-8%
same,growth inhibition,[15]; [17],28%
same,growth inhibition,[15]; [18],32%
same,growth inhibition,[15]; at 50.0 µM,26.9%
same,growth inhibition,[16]; at 1.2 µM,-19%
same,growth inhibition,[16]; at 3.7 µM,-5%
same,growth inhibition,[16]; at 11.0 µM,-1%
same,growth inhibition,[16]; at 33.0 µM,9%
same,growth inhibition,[16]; at 100.0 µM,38%
CC(C)(CCCCC(C)(C)[N+](C)(C)C)[N+](C)(C)C,growth inhibition,[1]; at 1.2 µM,-4%
same,growth inhibition,[1]; at 3.7 µM,-6%
same,growth inhibition,[1]; at 11.0 µM,-5%
same,growth inhibition,[1]; at 33.0 µM,-10%
same,growth inhibition,[1]; at 100.0 µM,-1%
same,growth inhibition,[2]; at 1.2 µM,-2%
same,growth inhibition,[2]; at 3.7 µM,0%
same,growth inhibition,[2]; at 11.0 µM,-1%
same,growth inhibition,[2]; at 33.0 µM,-1%
same,growth inhibition,[2]; at 100.0 µM,1%
same,growth inhibition,[3]; at 1.2 µM,-3%
same,growth inhibition,[3]; at 3.7 µM,-4%
same,growth inhibition,[3]; at 11.0 µM,0%
same,growth inhibition,[3]; at 33.0 µM,-1%
same,growth inhibition,[3]; at 100.0 µM,-2%
same,growth inhibition,[4]; at 1.2 µM,-4%
same,growth inhibition,[4]; at 3.7 µM,-3%
same,growth inhibition,[4]; at 11.0 µM,-4%
same,growth inhibition,[4]; at 33.0 µM,-16%
same,growth inhibition,[4]; at 100.0 µM,-2%
same,growth inhibition,[5]; at 1.2 µM,-10%
same,growth inhibition,[5]; at 3.7 µM,-18%
same,growth inhibition,[5]; [17],4%
same,growth inhibition,[5]; at 11.0 µM,-25%
same,growth inhibition,[5]; at 33.0 µM,-4%
same,growth inhibition,[5]; [18],54%
same,growth inhibition,[5]; at 50.0 µM,85.2% (active)
same,growth inhibition,[5]; at 100.0 µM,-2%
same,growth inhibition,[6]; at 1.2 µM,0%
same,growth inhibition,[6]; at 3.7 µM,1%
same,growth inhibition,[6]; [17],21%
same,growth inhibition,[6]; at 11.0 µM,0%
same,growth inhibition,[6]; at 33.0 µM,1%
same,growth inhibition,[6]; [18],42%
same,growth inhibition,[6]; at 50.0 µM,88.5% (active)
same,growth inhibition,[6]; at 100.0 µM,-1%
same,growth inhibition,[7]; at 1.2 µM,-2%
same,growth inhibition,[7]; at 3.7 µM,-2%
same,growth inhibition,[7]; at 11.0 µM,-4%
same,growth inhibition,[7]; at 33.0 µM,-4%
same,growth inhibition,[7]; at 100.0 µM,-2%
same,growth inhibition,[8]; [17],0%
same,growth inhibition,[8]; [18],31%
same,growth inhibition,[8]; at 50.0 µM,89.1% (active)
same,growth inhibition,[9]; at 1.2 µM,-4%
same,growth inhibition,[9]; at 3.7 µM,-2%
same,growth inhibition,[9]; at 11.0 µM,2%
same,growth inhibition,[9]; at 33.0 µM,-3%
same,growth inhibition,[9]; at 100.0 µM,-1%
same,growth inhibition,[10]; [17],44%
same,growth inhibition,[10]; [18],52%
same,growth inhibition,[10]; at 50.0 µM,87.2% (active)
same,growth inhibition,[11]; at 1.2 µM,-1%
same,growth inhibition,[11]; at 3.7 µM,0%
same,growth inhibition,[11]; [17],-1%
same,growth inhibition,[11]; at 11.0 µM,-1%
same,growth inhibition,[11]; at 33.0 µM,0%
same,growth inhibition,[11]; [18],98% (active)
same,growth inhibition,[11]; at 50.0 µM,85.5% (active)
same,growth inhibition,[11]; at 100.0 µM,0%
same,growth inhibition,[12]; at 1.2 µM,-2%
same,growth inhibition,[12]; at 3.7 µM,-2%
same,growth inhibition,[12]; at 11.0 µM,-5%
same,growth inhibition,[12]; at 33.0 µM,-5%
same,growth inhibition,[12]; at 100.0 µM,-1%
same,growth inhibition,[13]; at 1.2 µM,1%
same,growth inhibition,[13]; at 3.7 µM,1%
same,growth inhibition,[13]; at 11.0 µM,0%
same,growth inhibition,[13]; at 33.0 µM,0%
same,growth inhibition,[13]; at 100.0 µM,-1%
same,growth inhibition,[14]; at 1.2 µM,-1%
same,growth inhibition,[14]; at 3.7 µM,1%
same,growth inhibition,[14]; at 11.0 µM,-2%
same,growth inhibition,[14]; at 33.0 µM,0%
same,growth inhibition,[14]; at 100.0 µM,0%
same,growth inhibition,[15]; [17],10%
same,growth inhibition,[15]; [18],35%
same,growth inhibition,[15]; at 50.0 µM,91.5% (active)
same,growth inhibition,[16]; at 1.2 µM,-4%
same,growth inhibition,[16]; at 3.7 µM,0%
same,growth inhibition,[16]; at 11.0 µM,-2%
same,growth inhibition,[16]; at 33.0 µM,-3%
same,growth inhibition,[16]; at 100.0 µM,-3%
